Screening data: PubChem BioAssay, National Center for Advancing Translational Sciences (NCATS)
This excerpt belongs to a sample that is enriched for hits.
Pf Dd2 growth = qHTS Primary assay for Inhibitors of Plasmodium falciparum Dd2 growth in vitro; P. falciparum Dd2 growth, SYBR Green, 72 h; Potency, µM (top dose mostly 28.9 µM), inactives show top-dose activity, negative = inhibition, most hits filed as inhibitors; actives 4.3% (n = 120,000); AID 1347417, 2020; active = well fitted inhibition curve with a large enough effect;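 note: plate controls were DMSO vehicle for no effect and reference drug for full effect; nearly all actives have a fitted effect of over 65% in size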
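Infected erythrocytes (Dd2, 0.3% parasitemia, 2.5% hematocrit final) are added to compound in RPMI-1640/Albumax II medium, grown 72 h at 37C in low oxygen, then lysed with saponin/Triton-X containing SYBR Green and read by fluorescence.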
Active calls of the source: *; i = inactive; [ ] = another dose, or the depositor's remark. Potency is the fitted concentration of half-maximal effect.

SMILES	Pf Dd2 growth
COCCN1C(=O)[C@@H]2C[C@@H](CN2C(C)C)Oc2ccccc21	-34%[44.1 µM]
Cc1noc(CN(C)C(=O)c2ccc(S(=O)(=O)NCCO)cc2)n1	-12%
COc1ccc(C2Cn3nnc(-c4nc(-c5ccc(OC)c(F)c5)no4)c3CO2)cc1 (centres undefined)	-23%
COc1nccnc1NC1CCN(C(=O)Cc2cccs2)CC1	i[5.79 µM]
CNCc1ccccc1OC	1%[44.1 µM]
COC[C@@H]1CN(C(=O)c2cn3ccccc3n2)C[C@H]1c1nc(C)no1	3%
CN1CCC(Oc2ccc(NC(=O)c3ccncc3)cn2)C1 (centres undefined)	2%
CCc1c(C)sc2c1CCN(Cc1ccccc1F)C2c1ccccc1 (centres undefined)	3.2µM*
Cc1ccc(C2CCN(C(=O)Nc3ccc(Cl)cc3)C2)cc1 (centres undefined)	i
CC(C)c1noc(-c2cccn3c(CNC(=O)Cc4ccccc4Cl)nnc23)n1	i
COc1ccccc1N1CCN(C(=O)[C@H]2O[C@H](CCN3CCN(c4ccccc4)CC3)CC[C@@H]2O)CC1	i
O=C(CC[C@@H]1CNC(=O)[C@@H]2C[C@H](NC(=O)Nc3ccc(F)cc3F)CN12)NCc1ccc(F)cc1	-13%
CN(C)C(=O)N1CCC2(CC1)CC(=O)N(c1ccccc1)c1ccccc1O2	-7%
COCCNC(=O)C[C@@H]1C[C@H]2O[C@H](CNC(=O)Nc3ccc(OC)cc3)[C@@H](O)[C@H]2O1	14%[44.1 µM]
Cc1[nH]c2ccccc2c1C1(O)C(=O)N(Cc2ccccc2)c2ccc(Cl)cc21 (centres undefined)	10µM*
Cc1nn(CCC#N)c(C)c1[C@@H]1C=C[C@@H](NCc2ccc(F)cc2)C1	-16%[44.1 µM]
CN1CCC(C(=O)N2CCC3(CC2)CC(N[S+](C)(=O)[O-])c2ccccc23)CC1 (centres undefined)	-12%
COc1ccc(CN2CCC(CO)(CN3CCCC3)CC2)c(OC)c1C	i
CC1CCCN(C(=O)c2ccc(CSc3nc4ccncc4n3Cc3ccccc3)cc2)C1 (centres undefined)	11µM*
CC(C)C[C@@H](NC(=O)C1=C[C@@H](NC(=O)Nc2ccc(OC(F)(F)F)cc2)[C@@H](O)[C@H](O)C1)C(N)=O	1%
O=C1CSC2(C(=O)N(Cc3cccc(F)c3)c3ccccc32)N1c1cccc(C(F)(F)F)c1 (centres undefined)	-9%
CCn1cc(C(=O)N[C@@H]2CN(S(C)(=O)=O)C[C@H]2CN(C)C)cn1	5%
CSCC1CCN(C(=O)CN2CC(c3ccccc3)CC2=O)CC1 (centres undefined)	-3%
O=C(NC1CCCCC1)NC1CCN(C(=O)N2CC3CC(C2)[C@H]2CCCC(=O)N2C3)CC1 (some centres undefined)	-24%
Cc1noc(C)c1-c1cc(-c2ccncc2)cn2cncc12	-27%[44.1 µM]
SMILES	Pf Dd2 growth
O=C([C@H]1O[C@H](CCN2CCN(c3ccccc3)CC2)CC[C@@H]1O)N1CCOCC1	2%[44.1 µM]
Cn1nc(C2CCCN(C(=O)c3cccnc3)C2)n(-c2ccccc2)c1=O (centres undefined)	-19%
O=C(NCc1cccc(Cl)c1)c1ccc(NC(=O)N2CC3CCCN3c3ccccc32)cc1 (centres undefined)	8.9µM*
CC(C)N1C(=O)CO[C@H]2CCN(Cc3ccccc3)CC[C@@H]21	-25%[44.1 µM]
CCCC1=Nc2cc(C(=O)NC(C)c3ccccc3)ccc2Sc2ccc(C)cc21 (centres undefined)	-14%
CSc1cccc(NC(=O)CCn2ccn3nc4c(c3c2=O)CCCC4)c1	25%
CC1CCC(NC(=O)Cn2ncc3c4ccccc4n(Cc4ccc(F)cc4)c3c2=O)CC1 (centres undefined)	-8%
CC(C)(C)C1CCc2c(sc(NC(=O)c3cc(-c4ccc(F)cc4)on3)c2C#N)C1 (centres undefined)	33%
CCOc1cc(CNc2ccc(C(=O)O)cc2)ccc1OCc1ccccc1	6%
CCC(C(=O)NCc1ccc(OC)c(OC)c1)n1nc(C)c2c(C)n(-c3ccc(C)cc3)nc2c1=O (centres undefined)	2.8µM*
COc1ccc(CC(=O)Nc2ccc3c(c2)CN(CCOc2ccccc2)C(=O)C(C)O3)cc1 (centres undefined)	i
Cn1c(CN2CCOC[C@H]2c2ncc(-c3ccc(Cl)s3)[nH]2)nc2ccccc21	11µM*
O=C1NCCCCCN(C(=O)COc2ccccc2)[C@H]2CCC[C@@H]12	i
CCC(=O)NCC(c1ccc2c(c1)OCO2)N1CCN(c2ccccc2)CC1 (centres undefined)	-4%
CC(=O)N1CCc2c(sc3c2c(=O)n(Cc2ccccc2)c(=O)n3Cc2ccc(Cl)cc2)C1	-22%
CC(C)CCNC(=O)c1cnc2n1CCN(Cc1ccc(C(C)C)cc1)CC2	-16%[44.1 µM]
CC(C)(C)c1ccc(-c2cc(C[C@H]3CNCC[C@H]3CC(=O)Nc3ccccc3)no2)cc1	-25%[44.1 µM]
CN1CCC(C(=O)NCc2c[nH]c3ncccc23)CC1	1%[44.1 µM]
CNC(=O)[C@H]1C[C@H](Oc2cccnc2)CN1S(=O)(=O)c1ccc(F)cc1	9%
O=C(NCc1nnc2ccc(-c3ccc(Cl)cc3)nn12)c1cc(F)ccc1Cl	-18%
Cc1ccc(C(=O)N2CCC3(CCCCO3)CC2)cn1	22%
Cc1ccc(Nc2c(-c3cccc(Cl)c3)nc3cccc(C)n23)cc1	i
Clc1ccccc1C1Cn2cnc(-c3nc(-c4ccccn4)no3)c2CO1 (centres undefined)	6.3µM*
O=C(O)CCC(=O)N1CCC2(Cc3ccccc3N(C(=O)C3CCCC3)C2)C1 (centres undefined)	21%
CN(Cc1ccccc1)C(=O)c1ccc(CSc2nc3cccnc3n2Cc2ccccc2F)cc1	-18%
SMILES	Pf Dd2 growth
COc1ccccc1NS(=O)(=O)c1cc2c(cc1Cl)NC(=O)CO2	8.9µM*
CCOC(=O)c1csc(NC(=O)C2CC(=O)N(c3n[nH]c4ccccc34)C2)n1 (centres undefined)	i
Cc1ccc(-c2nnc([C@H]3CCN(C(C)C)C3)o2)cc1	i
Cc1cc(C(=O)NCC2Cn3cccc3C(=O)N2Cc2ccccc2)n(C)n1 (centres undefined)	35%
COc1cccc(CN2CCOCCNC(=O)CC2)c1	-12%
COc1ccc(CN2CCC(N3CCCCCC3=O)CC2)cc1	13%[44.1 µM]
Cc1ccc(C)c(N2CCN(C(=O)CCNS(=O)(=O)c3ccc4c(c3)CCN4C(=O)C3CC3)CC2)c1	-1%
CC(C)C(=O)N1CCc2c(n(Cc3ccccc3)n(-c3ccccc3)c2=O)C1	6%[44.1 µM]
O=C(c1ccoc1)N1CCC(N2C(=O)C3(CCCCC3)C2c2ccncc2)CC1 (centres undefined)	-17%
Cc1oc(-c2cccc(Cl)c2)nc1CN1CCC(C(=O)NCCCN2CCN(c3ccc(F)cc3)CC2)CC1	5.6µM*
O=C(COc1ccc(Cl)cc1)N1CCN(c2cc(-c3ccccc3)[nH]n2)CC1	-3%
COc1ccccc1N1CCN(C(=O)c2cnn(C(C)(C)C)c2C2CCN(C(=O)OC(C)(C)C)CC2)CC1	6.3µM*
COc1ccc(CSc2nc3ccncc3n2CC(=O)Nc2cc(C)cc(C)c2)cc1	49%
CC(=O)Nc1ccc(CN2CCC[C@H]2c2nc(-c3ccc(N4CCC(C(N)=O)CC4)nc3)no2)cc1	i
